Assay outcomes (PubChem BioAssay)
This is a sample that favours compounds with a hit; in the whole collection about 3.1% have one here.
A549 viability = counter-screen for Nrf2 inhibitors: cytotoxicity in A549 cells; AID 504648; Potency, µM (top dose mostly 46 µM), inactives show at the highest dose activity change, negative = cytotoxicity, usual class: inhibitors; A549 ARE-Fluc cells, CellTiter-Fluor viability, 18-24 h; 390,000 compounds, 0.16% hits; note: % is set by controls: 0 for no effect and ±100 for the full control effect
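A549 ARE_Fluc cells in 5% FBS OPTI-MEM were exposed to compounds in concentration-response for 18-24 h at 37 deg C. Viability was read by CellTiter-Fluor fluorescence (Ex 405/Em 525) after 30 min, before the luciferase read.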
Mito fusion yeast = blocks mitochondrial division or promotes mitochondrial fusion. S. cerevisiae fusion-defective mutant growth rescue, CellTiterGlo 48 h. Potency, µM (highest dose often 46.1 µM), for the others: top-dose growth rescue (activation), most hits filed as activators. 320,000 compounds, 0.23% hits; note: % of control where 0% means no effect; nearly all actives have a fitted effect of over 45% in size
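Compounds are tested for their ability to restore growth of mitochondrial fusion-defective yeast strains at non-permissive 37C in YPEG medium over 48 hours. Viability is quantified by luciferase luminescence.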
TrxR1 substrate = rat thioredoxin reductase 1 substrate activity; purified TrxR1 substrate turnover, NADPH consumption readout; AID 588456; Potency, µM (top dose mostly 114 µM), inactives show top-dose activity change, negative = substrate turnover; 390,000 compounds, 0.01% hits; note: % is set by controls: 0 for no effect and ±100 for the full control effect; nearly all actives have a fitted effect of over 50% in size
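Rat TrxR1, dispensed at 90 nM, was prereduced with 400 uM NADPH (final) for 5 min at ~22 deg C, then incubated with compound 15 min before 400 uM selenite. A first-read NADPH fluorescence drop versus no-compound background flagged substrates.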
IDH1 R132H inh = blocks human mutant IDH1 R132H enzyme; O75874; IDH1-R132H enzyme, NADPH consumption, diaphorase/resazurin fluorescence; Potency, µM (doses to about 76.6 µM), without a hit: at the highest dose activity change, negative = inhibition, usual class: inhibitors; 390,000 compounds, 0.093% hits; AID 602179; note: % is set by controls: 0 for no effect and ±100 for the full control effect; nearly all actives have a fitted effect of over 65% in size
Target sequence (O75874 whole entry R132H, stated change not applied): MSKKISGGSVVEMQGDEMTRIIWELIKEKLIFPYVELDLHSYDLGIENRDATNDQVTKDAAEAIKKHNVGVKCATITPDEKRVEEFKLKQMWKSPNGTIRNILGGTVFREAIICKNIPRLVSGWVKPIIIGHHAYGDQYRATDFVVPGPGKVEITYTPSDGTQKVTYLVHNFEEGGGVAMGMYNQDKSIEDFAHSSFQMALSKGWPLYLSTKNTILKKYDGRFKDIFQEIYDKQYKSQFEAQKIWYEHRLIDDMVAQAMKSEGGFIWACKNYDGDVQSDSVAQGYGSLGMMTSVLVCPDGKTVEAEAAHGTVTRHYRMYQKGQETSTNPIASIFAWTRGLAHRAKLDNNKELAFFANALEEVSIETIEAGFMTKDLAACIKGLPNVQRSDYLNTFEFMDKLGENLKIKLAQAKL
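IDH1-R132H (0.5 ug/mL dispensed) in pH 7.5 Tris buffer was preincubated 30 min with compound, then given a substrate mix of 0.016 mM NADPH and 2 mM alpha-KG for 80 min at room temperature; remaining NADPH was read by diaphorase/resazurin fluorescence.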
Nrf2 inh = Nrf2 pathway inhibition. A549 ARE-Fluc reporter, luciferase luminescence, 18-24 h. Potency, µM (highest dose often 46 µM), for inactives: at the highest dose activity change, negative = inhibition, actives largely listed as inhibitors. 360,000 compounds, 2.1% hits. AID 504444; note: % is set by controls: 0 for no effect and ±100 for the full control effect; nearly all actives have a fitted effect of over 60% in size
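Quantitative HTS in A549 cells stably bearing an antioxidant response element-firefly luciferase construct. Inhibition of Nrf2-driven transcription was scored by luminescence after 18-24 h of compound exposure at 37 °C.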
rTrxR1 inhibitor = rat TrxR1 inhibition; O89049; recombinant rTrxR1, NADPH fluorescence consumption, selenite substrate; Potency, µM (titrated, usually from 114 µM), for inactives: at the highest dose activity change, negative = inhibition, hits mostly inhibitors; 390,000 compounds, 1% hits; AID 588453; note: % is set by controls: 0 for no effect and ±100 for the full control effect; nearly all actives have a fitted effect of over 65% in size
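Rat TrxR1 (90 nM in the dispensed reagent) was pre-reduced with 400 uM NADPH for 5 min at room temperature, then incubated with compound for 15 min. After 400 uM selenite was added, NADPH fluorescence (Ex 340/Em 450 nm) was followed for 8 min.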
* hit, by the source's call; ? = inconclusive; / = not tested or not shown; [ ] = remark or other dose. Calls come from the whole dose curve; as a rule, active = well fitted curve in the direction sought with a large enough effect; inconclusive = small, poorly fitted or top-dose-only effect, or another doubt; inactive = no such curve, though single readings can be large; an effect the other way counts as inactive or inconclusive. Potency is the fitted concentration of half-maximal effect.

SMILES	A549 viability	Mito fusion yeast	TrxR1 substrate	IDH1 R132H inh	Nrf2 inh	rTrxR1 inhibitor
CCOC(=O)c1c(NC(=O)CSc2cn(CCNC(=O)c3ccc(OC)cc3)c3ccccc23)sc2c1CCCC2	-8%	/	-1%	-17%	?	0%
Cc1ccc(NC2CC(=O)N(c3ccc(C)cc3)C2=O)cc1 (stereo not drawn)	-8%	0%	-3%	2%	11%	25µM*
C[n+]1cccc(/C=N/Nc2nc(Cl)c(C#N)c(Cl)c2Cl)c1	0%	-2%	-11%	0%	?	50µM*
COc1cccc(C2C(C(=O)/C=C/c3ccco3)=C(O)C(=O)N2CCN2CCOCC2)c1 (stereo not drawn)	-23%	2%	-3%	18%	-8%	10µM*
CCc1ccccc1NC(=O)CN1C(=O)COc2ccc(S(=O)(=O)N3CCCCCC3)cc21	-1%	/	5%	3%	12%	14%
CC(=O)c1cccc(NS(=O)(=O)c2cc3c(cc2C)N(C(C)=O)CCO3)c1	?	1%	-2%	0%	18µM*	-7%
CC(=O)/C(CN1CCCCC1)=N\O	-6%	1%	10%	2%	15%	10%
Cn1c(CC(=O)NC(C)(C)CO)c(Sc2ccccc2)c2ccccc21	-6%	7%	-5%	7%	17%	1%
Cc1cc(C)c2c(c1)/C(=N/Nc1ccc(S(N)(=O)=O)cc1[N+](=O)[O-])CCC2	14%	6%	-6%	1%	7%	-7%
COc1ccc(C(=O)C(C)Oc2cccc(NC(=O)c3cccc([N+](=O)[O-])c3)c2)cc1 (stereo not drawn)	-9%	5%	-16%	1%	26µM*	-7%
O=C(Cn1ncn2c(cc3sccc32)c1=O)NCCc1ccccc1	8%	/	3%	6%	1%	26%
COc1cc2c(cc1OC)CN(C(=S)Nc1cccc(Cl)c1C)CC2	-9%	-6%	-3%[57.1 µM]	6%	18µM*	-2%[57.1 µM]
Cc1ccc(OCC(=O)N/N=C\c2cccs2)c([N+](=O)[O-])c1	11%	7%	-19%[57.1 µM]	4%	?	22%[57.1 µM]
Cc1cc(=O)n2nc(N(C)CC(=O)NCc3ccc(Cl)cc3)sc2n1	5%	/	-5%	-4%	0%	-5%
COc1ccccc1N1C(=O)CC(Nc2ccc(N3CCOCC3)cc2)C1=O (stereo not drawn)	-3%	1%	6%[57.1 µM]	9%	-1%	7.9µM*
CC(C)(C)c1cc(CN(CCO)CCO)cc(C(C)(C)C)c1O	0%	24%	0%	3%	/	3.5µM*
CC(C)(C)[C@H]1CCC(=O)N(CCSc2ccc(Br)cc2)CC1	/	/	-4%	/	/	16%
Cc1ccc(NC(=O)CN(C)C(=O)c2ccc(NS(=O)(=O)c3cccc([N+](=O)[O-])c3)cc2)cc1	5%	/	-2%	-2%	-20%	18%
COc1ccc(C(=O)C=Cc2ccc3c(c2)OCO3)cc1OC	/	/	/	7%	/	/
COc1ccc(CCN2C(=O)C=CC2=O)cc1OC	-8%	/	6%	3%	?	0.63µM*
C(=C\c1ccnc2ccccc12)/c1ccc(N2CCNCC2)cc1	/	/	5%	/	/	?
C=CC(=O)c1ccc(CCCCCC)cc1	/	-62%	17%[57.1 µM]	/	/	13µM*
CCOC(=O)Nc1ccc2c(CNC(C)c3ccccc3OC)cc(=O)oc2c1 (stereo not drawn)	?	-2%	20%	2%	13µM*	8%
O=C(c1ccc2c(=O)n3c(nc2c1)CCCCC3)N1CCN(c2ccccc2)CC1	-5%	-2%	-5%	-1%	-3%	5%
COc1ccc(C2c3c(nc(CCCc4ccccc4)[nH]c3=O)Oc3ccc4ccccc4c32)cc1OC (stereo not drawn)	-13%	/	/	/	-1%	/
